{
  "source": "PubChem BioAssay (Tox21)",
  "note": "Results filed as inconclusive are left out. Values without a mark were called inactive. Active and inactive are the calls of the source. Calls follow the shape of the dose curve; as a rule, active = well fitted activation curve with a large enough effect in the repeat runs; inconclusive = weak or mixed curves; inactive = flat fitted curve, though single readings scatter. % is scaled to controls: 0 for no effect and ±100 for the full control effect; potency is read from the fitted curve at half-maximal effect.",
  "data": [
    {"target": "Nuclear receptor subfamily 1 group I member 2 (Homo sapiens) (UniProt O75469)", "assay": "Human pregnane X receptor (PXR) activation by small molecules, qHTS assay (AID 1346985); also: nearly all actives have a fitted effect of over 40% in size", "settings": "DPX-2 HepG2 CYP3A4-luciferase, 24 h; series mostly up to 38.3 µM; activation: at the top concentration", "from_the_text": "National Center for Advancing Translational Sciences [NCATS]\nNIH Chemical Genomics Center [NCGC]\nU.S. Environmental Protection Agency [EPA]\nNational Institutes of Environmental Health Sciences [NIEHS]\nNational Toxicology Program [NTP]\nThe Pregnane X receptor (PXR), a ligand activated nuclear receptor plays a critical role in the regulation of genes involved in drug metabolism and transporters. Activation of PXR may be involved in the unwanted adverse drug-drug interactions. […] Therefore, identification of compounds with the potential for PXR activation can be of importance in improving the efficacy of drugs with less toxicity and avoiding drug-drug interactions.\nDPX-2 (Puracyp, Inc.) cell lines, used for screening against human PXR activation has HepG2 cells co-transfected with a PXR response element and a luciferase construct containing CYP3A4 promoter. Increase in luciferase activity can be used to identify the compounds that activate the PXR pathway.\nDPX-2 cells were dispensed at 2,000 cells per well in 5uL of assay medium into white, solid-bottom 1536-well plates using a Multidrop Combi dispenser (Thermo Scientific). The assay plates were incubated at 37C for 5hr before transferring 23nL of test compounds dissolved in DMSO and positive control via Pintool station (Wako). The assay plates were incubated at 37C for 24hr. Then 5ul One-Glo assay reagent (Promega) was added to each plate by a Flying Reagent Dispenser (FRD, Aurora Discovery) and following 30 min incubation at room temperature, luciferase activity was quantified on a ViewLux plate reader (Perkin Elmer).", "values": [
      {"smiles": "C[C@@H](CO)NC(=O)[C@@H]1C=C2c3cccc4[nH]cc(c34)C[C@H]2N(C)C1", "activation": "-6.86%"},
      {"smiles": "NC1=NC(=O)N2CC12", "note": "(stereo not given)", "activation": "-4.71%"},
      {"smiles": "CO[C@H]1[C@@H](O)C[C@H](O[C@H]2[C@@H](O)C[C@H](O[C@H]3[C@@H](O)C[C@H](O[C@H]4CC[C@@]5(C)[C@H](CC[C@@H]6[C@@H]5C[C@@H](O)[C@]5(C)[C@@H](C7=CC(=O)OC7)CC[C@]65O)C4)O[C@@H]3C)O[C@@H]2C)O[C@@H]1C", "activation": "-9.51%"},
      {"smiles": "CCCCNCC(O)c1ccc(O)cc1", "note": "(stereo not given)", "activation": "3.44%"},
      {"smiles": "CCC1(CC)C(=O)NC(=O)N(C)C1=O", "activation": "-2.4%"},
      {"smiles": "CC(C)(O)[C@@H]1[C@H]2OC(=O)[C@@H]1[C@]1(O)C[C@H]3O[C@]34C(=O)O[C@H]2[C@]14C", "activation": "-2.77%"},
      {"smiles": "CCNCC(O)c1cccc(O)c1", "note": "(stereo not given)", "activation": "-0.717% [at 17.1 µM]"},
      {"smiles": "CCON=O", "activation": "7.97%"},
      {"smiles": "CCCN1CCC[C@H](c2cccc(O)c2)C1", "activation": "9.41%"},
      {"smiles": "COC(=O)[C@@H]1[C@H]2CC[C@@H](C[C@H]1OC(=O)c1ccccc1)N2C", "activation": "-0.108%"},
      {"smiles": "Cc1ccccc1-n1c(C)nc2ccccc2c1=O", "activation": "21%"},
      {"smiles": "CCC(N)Cc1c[nH]c2ccccc12", "note": "(stereo not given)", "activation": "21.2%"},
      {"smiles": "CN1c2ccccc2C(NCCCCCCC(=O)O)c2ccc(Cl)cc2S1(=O)=O", "note": "(stereo not given)", "Potency": "7.94 µM (active)"},
      {"smiles": "N#CC1(N2CCCCC2)CCCCC1", "activation": "-7.7%"},
      {"smiles": "O=C1OC2(c3cc(Br)c(O)cc3Oc3c2cc(Br)c(O)[c]3[Hg])c2ccccc21", "note": "(stereo not given)", "activation": "3.02% [at 17.1 µM]"},
      {"smiles": "CC(=O)OO", "activation": "5.01%"},
      {"smiles": "C=CCN1CC[C@]23c4c5ccc(O)c4O[C@H]2[C@@H](O)C=C[C@H]3[C@H]1C5", "activation": "7.34%"},
      {"smiles": "C[C@H]1CC[C@]2(NC1)O[C@H]1C[C@H]3[C@@H]4CC[C@H]5C[C@@H](O)CC[C@]5(C)[C@H]4CC[C@]3(C)[C@H]1[C@@H]2C", "activation": "5.63%"},
      {"smiles": "COC([CH2][Hg])CNC(=O)c1ccccc1OCC(=O)O", "note": "(stereo not given)", "activation": "-2.45%"},
      {"smiles": "COc1ccc(OC)c([C@@H](O)[C@H](C)N)c1", "activation": "-6.1%"},
      {"smiles": "S=C(S)N1CCNCC1", "activation": "0.0479%"},
      {"smiles": "C[N+]1([O-])[C@@H]2CC(OC(=O)[C@H](CO)c3ccccc3)C[C@H]1[C@@H]1O[C@@H]12", "note": "(stereo not given in full)", "Potency": "inactive"},
      {"smiles": "CCC(=O)O[C@@](Cc1ccccc1)(c1ccccc1)[C@@H](C)CN(C)C", "activation": "14.5% [at 17.1 µM]"},
      {"smiles": "O=c1[nH]cc(N(CCCl)CCCl)c(=O)[nH]1", "activation": "4%"},
      {"smiles": "O=C(CS(=O)C(c1ccccc1)c1ccccc1)NO", "note": "(stereo not given)", "activation": "0.799%"},
      {"smiles": "CCOc1ccc2c3c1O[C@H]1[C@@H](O)C=C[C@H]4[C@@H](C2)N(C)CC[C@@]341", "activation": "26.9%"},
      {"smiles": "CCCCCc1cc(O)c2c(c1)OC(C)(C)[C@@H]1CCC(C)=C[C@@H]21", "Potency": "7.94 µM (active)"},
      {"smiles": "O=C1Nc2ccc(Cl)cc2C(c2ccccc2Cl)=NC1O", "note": "(stereo not given)", "activation": "7.5%"},
      {"smiles": "C[N+]1(C)CCCCC1COC(=O)C(O)(c1ccccc1)c1ccccc1", "note": "(stereo not given)", "activation": "-3.17%"},
      {"smiles": "CN1CCCC(=C(c2cccs2)c2cccs2)C1", "activation": "20%"},
      {"smiles": "CCC1(C)CC(=O)NC(=O)C1", "activation": "-1.13% [at 17.1 µM]"},
      {"smiles": "O=[N+]([O-])c1cc(I)c(O)c(I)c1", "activation": "-3.19%"},
      {"smiles": "CCC1(c2ccccc2)C(=O)NC(=O)N(C)C1=O", "note": "(stereo not given)", "activation": "13.5%"},
      {"smiles": "CC1(C)S[C@@H]2[C@H](N)C(=O)N2[C@H]1C(=O)O", "activation": "-9.34% [at 17.1 µM]"},
      {"smiles": "CCCC(=O)OC(C(Cl)(Cl)Cl)P(=O)(OC)OC", "note": "(stereo not given)", "activation": "-4.42%"},
      {"smiles": "C[C@]12C=CC(=O)C=C1CC[C@@H]1[C@@H]2CC[C@]2(C)OC(=O)CC[C@@H]12", "activation": "3.79%"},
      {"smiles": "COC1=CC=C2[C@H]3Cc4ccc(OC)c5c4[C@@]2(CCN3C)[C@H]1O5", "activation": "4.86% [at 17.1 µM]"},
      {"smiles": "CCC(C)(S(=O)(=O)CC)S(=O)(=O)CC", "activation": "-10.9%"},
      {"smiles": "CC(=O)O[C@H]1C[C@H](O[C@H]2[C@@H](O)C[C@H](O[C@H]3[C@@H](O)C[C@H](O[C@H]4CC[C@@]5(C)[C@H](CC[C@@H]6[C@@H]5C[C@@H](O)[C@]5(C)[C@@H](C7=CC(=O)OC7)CC[C@]65O)C4)O[C@@H]3C)O[C@@H]2C)O[C@H](C)[C@H]1O[C@@H]1O[C@H](CO)[C@@H](O)[C@H](O)[C@H]1O", "activation": "-11.7%"},
      {"smiles": "NCC[C@H](O)C(=O)N[C@@H]1C[C@H](N)[C@@H](O[C@H]2O[C@H](CN)[C@@H](O)[C@H](O)[C@H]2N)[C@H](O[C@@H]2O[C@H](CO)[C@@H](O)[C@H]2O)[C@H]1O", "activation": "-9.84% [at 17.1 µM]"}
    ]}
  ]
}
